For 6 molecules, composite z-score and z-score results are on record in PubChem BioAssay.

Molecules are shown by their SMILES. Active and inactive are the calls of the source.

Experiment [1] has as its system Plasmodium falciparum Sir2 (PF13_0152, Sir2A). Description: pfSir2 binders on small-molecule microarrays, primary screen, biochemical, small-molecule microarray, 635 nm fluorescence (AID 1098).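 Further: score merges spot fluorescence intensity with its signal-to-noise ratio.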 The note with it: small-molecule microarray binding, fluorescence 635 nm; higher = more signal.
Experiment [2] can be described thus: small-molecule microarray binders of probe aDKK1, primary screen, biochemical, biotinylated probe, 635/667 nm fluorescence (AID 1099).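 Further: score merges 667nm spot fluorescence with signal to noise across triplicate slides.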 Particulars: higher = more signal.
Experiment [3] can be described thus: small-molecule microarray binders of probe aCHRDL2, primary screen, biochemical, biotinylated probe, 635/667 nm fluorescence (AID 1100). The note with it: higher = more signal.
Experiment [4] can be described thus: splicing luciferase reporter signal modulators, primary screen, spliceosome inhibition project, cell-based, HEK293, splice +/- reporter (AID 1101).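 Further: HEK293 cells carrying a splicing-competent luciferase reporter gene; test concentration not given here.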 The note with it: luminescence, 24 h, higher = more signal, called active from +8 up or from −8 down. (Reporter assays use an easily measured gene product as a stand-in for the process of interest.)
Experiment [5] has as its target Fibroblast growth factor 10 (Homo sapiens) (UniProt O15520). Description: FGF10 binders on small-molecule microarrays, primary screen, biochemical, small-molecule microarray, 635 nm fluorescence (AID 1102). The note with it: FGF10 binding, fluorescence 635 nm, higher = more signal.
The test system of experiment [6] is glycogen synthase kinase-3 (GSK3A per assay name; protocol says GSK3B). Description: GSK3 binders on small-molecule microarrays, primary screen, biochemical, small-molecule microarray, 635 nm fluorescence, GSK3A (AID 1103). Further: the record names both GSK3A and GSK3B. Particulars: small-molecule microarray binding, fluorescence 635 nm; higher = more signal.
Experiment [7] has as its target Epidermal growth factor receptor (Homo sapiens) (UniProt P00533). The experiment in a line: EGFR binders on small-molecule microarrays, primary screen, biochemical, small-molecule microarray, 635 nm fluorescence (AID 1104).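 Further: score merges 667 nm emission intensity with spot signal to noise over triplicate slides.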 The note with it: EGFR binding, higher = more signal.
For experiment [8], the target named is Follistatin-related protein 3 (Homo sapiens) (UniProt O95633). The experiment in a line: FSTL3 binders on small-molecule microarrays, primary screen, biochemical, small-molecule microarray, 635 nm fluorescence (AID 1105).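 Further: score merges emission near 667 nm and signal to noise per printed spot across three slides.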 The note with it: FSTL3 binding, higher = more signal.
Chain of Follistatin-related protein 3 (Homo sapiens) (O95633 whole entry, looked up): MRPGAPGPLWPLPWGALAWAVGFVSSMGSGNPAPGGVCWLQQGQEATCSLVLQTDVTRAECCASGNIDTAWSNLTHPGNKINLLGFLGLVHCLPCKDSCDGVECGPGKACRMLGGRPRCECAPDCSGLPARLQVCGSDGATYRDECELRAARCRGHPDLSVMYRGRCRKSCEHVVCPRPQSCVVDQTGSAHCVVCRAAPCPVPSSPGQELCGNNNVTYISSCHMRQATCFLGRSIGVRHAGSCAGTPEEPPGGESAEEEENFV
Experiment [9] concerns the target Dickkopf-related protein 1 (Homo sapiens) (UniProt O94907). The experiment in a line: DKK1 binders on small-molecule microarrays, primary screen, biochemical, small-molecule microarray, 635 nm fluorescence scan (AID 1106).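 Further: score merges emission near 667 nm with signal to noise over three replicate slides.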 The note with it: DKK1 binding, higher = more signal.
The test system of experiment [10] is Inhibin beta A chain (activin A). The experiment in a line: INHBA (activin A) binders on microarrays, primary screen, biochemical, small-molecule microarray, 635 nm fluorescence scan (AID 1107).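 Further: mouse activin A protein probed at 4.33 µg/mL on printed slides; score merges bound-protein fluorescence near 667 nm with spot signal-to-noise.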 The note with it: small-molecule microarray binding, higher = more signal.
The test system of experiment [11] is Human papillomavirus type 1a protein E7 (residues 44-93). The experiment in a line: HPV1a E7 fragment binders on microarrays, primary screen, biochemical, small-molecule microarray, residues 44-93, 635 nm fluorescence (AID 1108).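 Further: E7 fragment applied at 1 µg/mL in TBST for 1 h at 4 C; score combines spot fluorescence with its signal to noise ratio.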 The note with it: small-molecule microarray binding, fluorescence 635 nm; higher = more signal.
Experiment [12] can be described thus: modulators of HCV replicon luciferase signal, primary screen, HCV replication inhibitor project, Huh7 cells, luciferase reporter (AID 1109).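 Further: huh7 hepatoma cells harbouring a luciferase neomycin HCV replicon reporter; luciferase luminescence as measure of HCV replicon replication; test concentration not given here.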 The note with it: 48 h, higher = more signal. On the technique in general: In antiviral work, replicon cells carry a viral genome segment that copies itself.
The target of experiment [13] is Left-right determination factor 2 (Homo sapiens) (UniProt O00292). Description: LEFTY2 binders on small-molecule microarrays, primary screen, biochemical, small-molecule microarray, 635 nm fluorescence scan (AID 1110). Particulars: LEFTY2 binding, higher = more signal.
Chain of Left-right determination factor 2 (Homo sapiens) (O00292 whole entry, looked up): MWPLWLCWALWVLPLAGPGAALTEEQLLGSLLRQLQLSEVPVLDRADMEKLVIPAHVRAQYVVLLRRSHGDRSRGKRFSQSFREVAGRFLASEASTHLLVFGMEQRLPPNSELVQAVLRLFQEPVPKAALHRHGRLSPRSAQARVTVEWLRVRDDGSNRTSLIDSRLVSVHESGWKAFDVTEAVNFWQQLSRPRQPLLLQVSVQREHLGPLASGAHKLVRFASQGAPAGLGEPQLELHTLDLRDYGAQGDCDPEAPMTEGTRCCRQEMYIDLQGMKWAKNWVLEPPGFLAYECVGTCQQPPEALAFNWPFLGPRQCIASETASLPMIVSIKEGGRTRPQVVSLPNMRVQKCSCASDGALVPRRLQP
The target of experiment [14] is Calmodulin-1 (Homo sapiens) (UniProt P0DP23). The experiment in a line: CALM1 binders on microarrays, EGTA buffer, profiling panel, biochemical, small-molecule microarray, Cy5-labelled CALM1 (AID 1111).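 Further: labelled calmodulin applied in Tris saline Tween buffer holding calcium plus EGTA and DTT.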 Particulars: Cy5-CALM1 binding fluorescence, higher = more signal.
Experiment [15] has the same target. Description: calcium-bound CALM1 binders on microarrays, profiling panel, artefact control for SMM control-protein annotation, biochemical, small-molecule microarray, Cy5-labelled CALM1, plus calcium (AID 1112).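 Further: score merges spot fluorescence with signal to noise from triplicate slides.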 The note with it: Cy5-CALM1 binding fluorescence, higher = more signal.
Experiment [16] is described as follows: small-molecule microarray binders of probe aWnt5a, primary screen, biochemical, biotinylated probe, 635/667 nm fluorescence (AID 1113).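 Further: score merges 667 nm fluorescence intensity with signal-to-noise per printed feature.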 Particulars: higher = more signal.
The nature of experiment [17]: small-molecule microarray binders of probe aShh, primary screen, biochemical, biotinylated probe, 635/667 nm fluorescence (AID 1114).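 Further: probe is biotin-labelled aShh protein from a stem cell growth factor screen; measures binding of labelled protein to compounds printed on the slide; score merges feature fluorescence at 667 nm with signal-to-noise.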 The note with it: higher = more signal.
A short description of experiment [18]: small-molecule microarray binders of probe aNog, primary screen, biochemical, biotinylated probe, 635/667 nm fluorescence (AID 1115).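 Further: probe is biotinylated aNog protein used at 0.15 µg/mL for 1 h at 4 C; z-score combines 667 nm fluorescence of each spot with its signal to noise.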 Particulars: higher = more signal.
Experiment [19] addresses Torsin-1A-interacting protein 1 (Homo sapiens) (UniProt Q5JTV8). The experiment in a line: LAP1 binders from COS7 cell lysate, primary screen, small-molecule microarray, 635/667 nm fluorescence (AID 1116). The note with it: COS7-hLAP1 lysate binding, 635 nm fluorescence, higher = more signal.
The target of experiment [20] is Alpha-bungarotoxin (Bungarus multicinctus) (UniProt P60615). The experiment in a line: alpha-bungarotoxin binders on microarray, profiling panel, artefact control for SMM control protein annotation, biochemical, small-molecule microarray, Alexa647 label, 635/667 nm fluorescence (AID 1117). Particulars: alpha-BTX-A647 binding fluorescence, higher = more signal.
Chain of Alpha-bungarotoxin (Bungarus multicinctus) (P60615 whole entry, looked up): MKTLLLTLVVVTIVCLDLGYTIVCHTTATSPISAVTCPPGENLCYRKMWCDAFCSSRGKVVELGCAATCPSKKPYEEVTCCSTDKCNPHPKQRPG

Chain of Dickkopf-related protein 1 (Homo sapiens) (O94907 whole entry, looked up): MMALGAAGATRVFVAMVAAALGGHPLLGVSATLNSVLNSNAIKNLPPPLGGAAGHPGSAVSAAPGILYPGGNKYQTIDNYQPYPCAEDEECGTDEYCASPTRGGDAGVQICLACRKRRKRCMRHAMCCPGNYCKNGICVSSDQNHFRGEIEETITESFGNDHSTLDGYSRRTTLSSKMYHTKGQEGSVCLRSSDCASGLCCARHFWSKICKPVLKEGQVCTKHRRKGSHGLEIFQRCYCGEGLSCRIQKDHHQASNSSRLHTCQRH
Chain of Epidermal growth factor receptor (Homo sapiens) (P00533 whole entry, looked up): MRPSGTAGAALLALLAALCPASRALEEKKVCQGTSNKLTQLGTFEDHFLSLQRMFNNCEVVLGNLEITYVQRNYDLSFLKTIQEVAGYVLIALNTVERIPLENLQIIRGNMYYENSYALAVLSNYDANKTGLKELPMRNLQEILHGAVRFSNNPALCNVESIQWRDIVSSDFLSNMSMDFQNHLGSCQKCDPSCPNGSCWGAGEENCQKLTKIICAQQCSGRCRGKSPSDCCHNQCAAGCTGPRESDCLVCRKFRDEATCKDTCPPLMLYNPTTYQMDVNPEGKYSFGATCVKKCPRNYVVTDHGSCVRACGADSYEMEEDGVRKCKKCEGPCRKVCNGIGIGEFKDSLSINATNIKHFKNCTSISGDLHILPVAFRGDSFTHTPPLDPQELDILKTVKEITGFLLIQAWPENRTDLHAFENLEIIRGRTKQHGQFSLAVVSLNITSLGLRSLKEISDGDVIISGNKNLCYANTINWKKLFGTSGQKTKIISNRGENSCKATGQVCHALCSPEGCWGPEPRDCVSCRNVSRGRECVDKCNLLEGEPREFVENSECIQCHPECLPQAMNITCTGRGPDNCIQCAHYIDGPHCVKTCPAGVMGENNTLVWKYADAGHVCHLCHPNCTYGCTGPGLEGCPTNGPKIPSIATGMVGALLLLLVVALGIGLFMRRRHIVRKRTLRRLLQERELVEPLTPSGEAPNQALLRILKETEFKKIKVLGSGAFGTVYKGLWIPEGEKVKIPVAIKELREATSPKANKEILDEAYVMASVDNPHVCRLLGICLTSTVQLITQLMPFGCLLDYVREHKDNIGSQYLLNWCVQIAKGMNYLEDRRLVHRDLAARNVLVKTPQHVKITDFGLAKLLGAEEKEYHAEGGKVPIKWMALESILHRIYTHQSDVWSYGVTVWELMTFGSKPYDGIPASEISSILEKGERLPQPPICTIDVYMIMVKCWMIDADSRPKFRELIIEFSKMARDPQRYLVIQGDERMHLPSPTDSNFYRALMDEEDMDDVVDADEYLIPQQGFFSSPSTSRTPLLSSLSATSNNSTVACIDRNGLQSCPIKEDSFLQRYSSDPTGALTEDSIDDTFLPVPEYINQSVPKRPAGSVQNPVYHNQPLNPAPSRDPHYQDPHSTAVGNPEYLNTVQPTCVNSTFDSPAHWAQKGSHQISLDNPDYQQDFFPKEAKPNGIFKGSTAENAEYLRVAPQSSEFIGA
Chain of Torsin-1A-interacting protein 1 (Homo sapiens) (Q5JTV8 whole entry, looked up): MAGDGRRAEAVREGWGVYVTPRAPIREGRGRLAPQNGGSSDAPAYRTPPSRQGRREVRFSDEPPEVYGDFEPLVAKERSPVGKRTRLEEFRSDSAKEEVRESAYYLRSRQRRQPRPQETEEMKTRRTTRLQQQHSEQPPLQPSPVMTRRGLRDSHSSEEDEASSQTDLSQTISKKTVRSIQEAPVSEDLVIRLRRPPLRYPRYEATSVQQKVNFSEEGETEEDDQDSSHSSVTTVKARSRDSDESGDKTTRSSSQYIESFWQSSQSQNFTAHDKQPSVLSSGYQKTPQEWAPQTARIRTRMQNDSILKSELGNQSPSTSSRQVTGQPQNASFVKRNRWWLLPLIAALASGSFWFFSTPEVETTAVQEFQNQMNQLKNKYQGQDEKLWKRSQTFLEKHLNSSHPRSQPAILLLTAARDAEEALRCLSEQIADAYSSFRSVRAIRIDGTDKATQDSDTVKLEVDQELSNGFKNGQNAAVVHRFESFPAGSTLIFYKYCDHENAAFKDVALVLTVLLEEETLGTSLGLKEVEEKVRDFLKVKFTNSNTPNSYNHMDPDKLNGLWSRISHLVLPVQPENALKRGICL
Chain of Fibroblast growth factor 10 (Homo sapiens) (O15520 whole entry, looked up): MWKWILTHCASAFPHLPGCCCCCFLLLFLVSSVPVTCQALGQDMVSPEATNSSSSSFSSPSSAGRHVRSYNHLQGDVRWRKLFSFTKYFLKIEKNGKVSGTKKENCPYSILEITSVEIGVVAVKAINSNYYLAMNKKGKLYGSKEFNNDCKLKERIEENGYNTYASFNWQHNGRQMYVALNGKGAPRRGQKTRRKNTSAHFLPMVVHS

Regarding `C#CCN1[C@@H](Cc2ccccc2)C(=O)O[C@H](Cc2ccccc2)[C@@H]1/C=C/C1CC1`, the composite z-score is 0.345 in [1]; -0.251 in experiment [2]; -0.505 in experiment [3]; 0.209 in experiment [5]; 0.524 in experiment [6]; -0.333 in experiment [7]. For the same molecule, the composite z-score in [8] was 0.22; in [9] it was 0.156; in [10], 0.781; in [11], 0.805; in [13] it was 0.137; in [14] it was -0.63. Besides, the composite z-score is -0.717 in experiment [15]; -0.118 in [16]; -0.0337 in experiment [17]; -0.196 in experiment [18]; 0.436 in experiment [19]; 0.456 in experiment [20]. Besides, the z-score in experiment [4] was -0.29 (inactive); in experiment [12], -2.28.
As for `C=C(CCCC)C(=O)CC[C@@H](OC(=O)c1ccccc1-c1ccccc1C(=O)O)c1ccccc1OCCO`, the composite z-score in experiment [1] is 0.776; in experiment [2] it was -0.286; in [3], -0.543; in [5] it was 1.27; in experiment [6], -0.121; in [7], -0.215. Moreover, the composite z-score in experiment [8] is 0.27; in experiment [9] it was 0.373; in experiment [10] it was 0.959; in experiment [11], 1.19; in experiment [13], 0.0268; in [14], 0.525. The composite z-score was -0.954 in experiment [15]; -0.096 in experiment [16]; -0.0904 in [17]; -0.147 in experiment [18]; 2.43 in [19]; 0.16 in [20]. Moreover, the z-score in experiment [4] was 2.3 (inactive); in experiment [12], -2.84.
With `NCCCCCCNC(=O)[C@@H]1C[C@@H]2C(=O)N3CCC[C@H]3C(=O)N2[C@@H]1c1cccc(OCCO)c1`, the composite z-score in experiment [1] was found to be 1.23; in experiment [2], 0.0549; in experiment [3], 0.798; in [5] it was 0.752; in experiment [6], 0.851; in experiment [7], 0.405. Further, the composite z-score in experiment [8] is 1.04; in experiment [9] it was 1.2; in [10], 1.01; in experiment [11] it was -0.0954; in [13], 0.738; in experiment [14], 0.263. Further, the composite z-score in experiment [15] is -0.334; in experiment [16], -0.0286; in [17], -0.0035; in experiment [18], -0.366; in [19], 0.572; in [20], 1.01. In addition, the z-score in [4] was -1.42 (inactive); in experiment [12] it was 0.116.
With `CC1CC/C=C\[C@H]2OC34C=CCN(Cn5nnc6ccccc65)C(=O)[C@H]3N(CCCCCCO)C(=O)[C@@H]4C2C(=O)O1` (stereo not given in full), the composite z-score in experiment [1] was 0.765; in [2], -0.252; in experiment [3], 0.794; in experiment [5], -0.835; in experiment [6], -0.759; in experiment [7] it was -0.951. The composite z-score in [8] is -1.23; in experiment [9], -1.36; in [10] it was -0.306; in experiment [11], -0.0257; in experiment [13], -1.7; in [14], 0.259. Further, the composite z-score in experiment [15] was 0.659; in [16], -0.232; in [17], -0.0709; in experiment [18], 0.0021; in experiment [19], 0.145; in [20], -0.551. Moreover, the z-score in experiment [4] was 0.468 (inactive); in [12] it was 0.0151.
Consider `COc1ccc(C(=O)Nc2ccc3c(c2)[C@@]2(O[C@H](CCO)[C@@H]([Si](C)(C)c4ccc(OC)cc4)[C@@H]2C)C(=O)N3Cc2ccccc2)cc1`, for which the composite z-score in experiment [1] was 0.578; in [2] it was -0.267; in [3], 0.546; in experiment [5], 0.517; in experiment [6] it was 0.369; in experiment [7] it was 0.252. Also, the composite z-score is 0.527 in experiment [8]; 0.27 in experiment [9]; 1.17 in experiment [10]; 1.28 in experiment [11]; 0.219 in experiment [13]; 0.397 in experiment [14]. The composite z-score is 0.238 in [15]; -0.0599 in experiment [16]; -0.0782 in experiment [17]; 0.56 in experiment [18]; 0.518 in [19]; 0.399 in [20]. Also, the z-score in experiment [4] is -4.86 (inactive); in [12], -5.23.
For `CC1CC/C=C\[C@H]2OC34C=CCN(Cc5ccccc5)C(=O)[C@H]3N(CCCCCCO)C(=O)[C@@H]4C2C(=O)O1` (stereo not given in full), the composite z-score in experiment [1] was 0.954; in experiment [2] it was -0.0995; in experiment [3] it was 0.705; in experiment [5] it was -0.965; in experiment [6], -0.587; in experiment [7] it was -1.28. Also, the composite z-score in [8] was -1.01; in experiment [9], -1.49; in experiment [10] it was 0.0203; in experiment [11], -0.504; in experiment [13], -1.26; in experiment [14], 0.284. Besides, the composite z-score is 0.636 in [15]; -0.12 in [16]; -0.0146 in [17]; -0.0007 in experiment [18]; 2.32 in experiment [19]; -1.2 in experiment [20]. Also, the z-score is 0.0368 (inactive) in [4] and -0.117 in experiment [12].
